# Laboratory results taken from PMC5540273 (PLoS ONE, 2017).
# Assays:
# Details in all cases: concentration: 1 μM, replicates: in singlicate; n = 1
# CAMK1 = system: CAMK1
# CAMK2A = system: CAMK2A
# CAMK2B = system: CAMK2B
# CAMK2D = system: CAMK2D
# CAMK2G = system: CAMK2G
# CAMK4 = system: CAMK4
# CAMKK1 = system: CAMKK1
# CAMKK2 = system: CAMKK2
# CASK = system: CASK
# CDC2L1 = system: T1, CDC2L1
# T1 construct: gene CDK11B
# 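Also: KINOMEscan kinase panel screen.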
SMILES,%Inh (CAMK1) [%],%Inh (CAMK2A) [%],%Inh (CAMK2B) [%],%Inh (CAMK2D) [%],%Inh (CAMK2G) [%],%Inh (CAMK4) [%],%Inh (CAMKK1) [%],%Inh (CAMKK2) [%],%Inh (CASK) [%],%Inh (CDC2L1) [%]
CCn1cnc2c(NCc3ccccc3)ncnc21 [SKF-96418],0,0,0,0,0,7,0,1,25,0
CCn1c(-c2nonc2N)nc2c(-c3ccccc3)ncc(OCCCN)c21.O=C(O)C(F)(F)F.O=C(O)C(F)(F)F [GSK260205],7,0,0,14,14,8,0,0,1,0
O=C(Nc1n[nH]c2nc(-c3ccccc3)ccc12)C1CC1 [SB-708999],3,0,0,100,17,0,6,13,14,0
c1ccc(Oc2ccc(Nc3ccnc4cc(-c5ccc(CN6CCCCC6)o5)ccc34)cc2)nc1 [GW567143],28,0,0,0,0,0,0,0,49,0
Nc1ncnc2scc(-c3ccc(NC(=O)Cc4cc(F)ccc4F)cc3)c12.O=C(O)C(F)(F)F [SB-731254-M],16,0,0,10,5,0,17,12,21,11
Cl.Cl.NCC(NC(=O)c1cc(-c2cccnc2)c(-c2ccnc3[nH]ccc23)s1)c1ccccc1 (stereo not drawn) [GSK1323434],32,0,0,8,14,0,14,24,30,0
CN(C)c1ncnc2nc[nH]c12 [SKF-31736],0,12,0,29,29,0,15,25,41,0
Cn1cc(-c2ccc3c(c2)CCN3C(=O)Cc2cc(F)cc(F)c2F)c2c(N)ncnc21 [GSK2634140],15,0,0,0,11,0,27,1,3,0
O=C(Nc1n[nH]c2nc(-c3cccc(O)c3)ccc12)C1CC1 [SB-711805],0,0,0,0,0,0,0,0,0,0
O=C(Nc1n[nH]c2cc(-c3cccs3)ccc12)C1CC1 [SB-731284],11,0,0,0,0,0,17,0,49,0
COC(=O)Nc1nc2cc(Oc3ccc(NC(=O)Nc4cccc(SC)c4)cc3)ccc2[nH]1.Cl [GW697999],11,18,28,0,12,0,0,0,16,0
COc1cc(Nc2ccnc3cc(-c4ccncc4)ccc23)cc(OC)c1OC.Cl [GW494610],20,0,0,0,7,0,7,0,15,0
Cl.O=C(Nc1ccc(Oc2ccc3[nH]c(NC(=O)c4ccco4)nc3c2)cc1)Nc1cc(C(F)(F)F)ccc1F [GW683134],0,0,0,0,0,0,0,0,50,0
COc1cccc(C2=C(Nc3cccc(O)c3)C(=O)NC2=O)c1 [SB-390771],4,17,0,25,34,0,15,28,28,0
O=C(Nc1c(F)cccc1F)c1cc(C(=O)c2ccccc2F)c[nH]1 [GSK1326180],17,2,0,1,8,5,0,0,3,0
Cn1cc(-c2ccc3c(c2)CCN3C(=O)Cc2cc(F)cc(C(F)(F)F)c2)c2c(N)ncnc21 [GSK2635225],5,0,0,0,12,0,0,8,2,5
Cc1ccc(Nc2ccnc(Nc3ccc(C)c(F)c3)n2)cc1O.Cl [GW582868],1,96.6,95.3,0,0,0,0,0,13,0
COc1cc(Nc2nccc(N3CCC(NC(=O)Nc4ccc5c(c4)OCO5)C3)n2)cc(OC)c1OC (stereo not drawn) [GSK1379766],28,0,0,14,28,0,21,24,4,0
Nc1cccc(-c2ccc3c(N)n[nH]c3c2)c1 [GSK2193613],29,0,0,11,26,0,2,13,13,7
Cc1nn2c(=O)cc(N3CCO[C@H](C)C3)nc2n1Cc1cccc(Cl)c1Cl [GSK2373693],0,0,0,10,5,5,20,2,75,0
COc1cc(Nc2nccc(N3CCC(NS(=O)(=O)c4ccc(NC(C)=O)cc4)CC3)n2)cc(OC)c1OC [GSK1379825],37,0,0,7,12,0,23,8,19,0
CN(C)CCNS(=O)(=O)c1ccc(-c2ccnc3[nH]ccc23)cc1 [GSK977620],50,0,0,0,5,57,0,0,3,0

SMILES,%Inh (CAMK1) [%],%Inh (CAMK2A) [%],%Inh (CAMK2B) [%],%Inh (CAMK2D) [%],%Inh (CAMK2G) [%],%Inh (CAMK4) [%],%Inh (CAMKK1) [%],%Inh (CAMKK2) [%],%Inh (CASK) [%],%Inh (CDC2L1) [%]
COc1ccc(NC(=O)c2ccoc2)cc1-c1ccc(C(=O)NCC2CC2)cc1 [GW810437],0,0,0,0,0,19,15,30,13,14
CN(c1ccc(F)c(NC(=O)c2cccc(OC(C)(C)C#N)c2Cl)c1)c1ccc2nc(NC(=O)C3CC3)sc2n1,0,1,0,0,8,0,10,0,0,0
CNc1nccc(-c2ccc3c(N)n[nH]c3c2)n1 [GSK2206003],24,14,31,33,33,0,10,13,21,10
CC(C)c1nc(-c2cccc(NS(=O)(=O)c3c(F)cccc3F)c2)c(-c2ccnc(Nc3ccc(N4CCOCC4)nc3)n2)s1.Cl [GSK1723980],47,0,0,2,10,0,14,6,92.1,0
Cl.Cl.NC(CNC(=O)c1cc(Br)c(-c2ccnc3[nH]ccc23)s1)c1ccccc1 (stereo not drawn) [GSK1322949],42,45,39,38,48,0,8,29,38,0
CS(=O)(=O)c1cccc(CNc2nc(Nc3ccc4c(c3)CCC(=O)N4)ncc2C(F)(F)F)c1,0,0,0,0,0,0,20,9,0,0
Cc1ccc(O)cc1Nc1ccnc2ccc(C(C)(C)C)cc12 [GW856805],45,7,10,18,22,0,3,26,25,12
N#CC1(c2cccc(C(=O)Nc3cccc(Oc4ccc5nc(NC(=O)C6CC6)sc5n4)c3)c2)CC1,0,29,26,20,100,2,9,99.6,16,0
Nc1ncc(-c2cn[nH]c2)c2scc(-c3ccc4c(c3)CCN4C(=O)Cc3ccccc3)c12 [GSK2593067],33,0,0,0,18,0,56,8,13,0
CCNc1nccc(-c2c(-c3ccc(F)cc3)ncn2C2CCN(C)CC2)n1,0,18,0,16,8,0,12,9,0,7
CC(C)c1nc(-c2ccc(F)c(NS(=O)(=O)c3c(F)cccc3F)c2)c(-c2ccnc(Nc3ccc(N4CCOCC4)nc3)n2)s1 [GSK1804250],54,0,0,7,27,0,17,21,0,0
O=C(O)C(F)(F)F.O=c1[nH]ccc2nc(N[C@@H]3CCNC3)nc(Nc3ccc4c(c3)S(=O)(=O)CC4)c12 [GSK2181306],82,59,23,55,52,98.5,92.1,40,15,0
Cc1cccc(Nc2nc(N[C@H]3CCCC[C@H]3N)ncc2C(N)=O)c1.Cl [GSK986310],54,0,0,16,33,72,22,26,56,0
Cc1ccc(C)c(NC(=O)Nc2ccc(C)c(-c3ccc(C(=O)Nc4ccncc4)cc3)c2)c1 [GSK1398473],8,0,0,0,25,0,12,27,0,0
N#Cc1cnc2cc(-c3cnc(CNCCN4CCOCC4)s3)ccc2c1Nc1ccc(Oc2ccccc2)cc1 [GW664114],22,0,0,21,0,0,48,3,15,0
Cc1ccc(-c2ccc3occ(-c4ccc(S(C)=O)cc4)c3c2)nn1 (stereo not drawn),0,0,0,7,0,18,11,20,0,0
CN(c1ccc2c(c1)nc(NCc1ccccc1)n2C)c1ccnc(Nc2ccc(CS(C)(=O)=O)cc2)n1.Cl [GW811603],0,0,0,0,0,0,14,0,0,94.2
COc1ccc(C)c(Nc2ccnc(Nc3ccc(-c4cnc[nH]4)cc3)n2)c1.Cl [GW784041],17,0,1,22,0,30,19,0,0,8
CCOc1nccc(-c2c(-c3ccc(F)cc3)ncn2C2CCNCC2)n1 [SB-249175],0,0,0,0,0,11,1,15,0,3
COc1cccc(NC(=O)NCCNc2ccnc(Nc3ccc(F)cc3)n2)c1 [GSK1379879],7,0,0,0,14,0,13,3,0,0
Cc1cc(-c2c(-c3ccc(F)cc3)ncn2CCCN2CCOCC2)nc(N)n1 [SB-222517],17,0,30,0,8,13,25,0,33,0
Cl.N#CCc1ccc(Nc2nccc(Nc3ccc(Oc4ccccc4)cc3)n2)cc1 [GW639905],10,0,0,0,0,0,0,0,8,0

SMILES,%Inh (CAMK1) [%],%Inh (CAMK2A) [%],%Inh (CAMK2B) [%],%Inh (CAMK2D) [%],%Inh (CAMK2G) [%],%Inh (CAMK4) [%],%Inh (CAMKK1) [%],%Inh (CAMKK2) [%],%Inh (CASK) [%],%Inh (CDC2L1) [%]
Cc1cc(-c2ccnc(Nc3cccc(C#N)c3)n2)cc(C)c1O [GSK1440913],24,13,11,31,39,0,24,30,0,41
Cc1ccc(O)cc1Nc1ccnc2cc(-c3ccc(CN4CCCCC4)o3)ccc12 [GW557777],4,0,13,10,8,0,10,9,2,20
COC(=O)Nc1nc2ccc(Oc3ccc(CC(=O)Nc4cc(C(F)(F)F)ccc4F)cc3)cc2[nH]1 [GW680903],2,0,0,1,12,0,0,9,0,0
CC(C)(C)c1ccc(C(=O)Nc2cn3cc(-n4ccnc4)ccc3n2)cc1,32,18,0,0,12,0,6,7,8,3
COc1cccc(-c2nc(-c3ccccc3)[nH]c2-c2ccncc2)c1 [SB-610250],1,0,0,0,2,0,0,0,15,0
CC(C)NCC(Cc1ccccc1)NC(=O)c1cc(Br)c(-c2ccnc3[nH]ccc23)s1.Cl.Cl (stereo not drawn) [GSK1383281],34,0,0,15,15,29,33,19,0,0
O=C(O)C(F)(F)F.O=c1[nH]ccc2nc(N[C@@H]3CCNC3)nc(Nc3cc(Cl)cc(Cl)c3)c12 [GSK2188764],84,71,37,60,57,95.9,75,46,19,1
COc1cccc2c(-c3ccncc3)c(-c3ccc(F)cc3)nn12 [GW468513],0,0,0,0,13,0,6,5,0,0
CN(c1ccc(NC(=O)Nc2cccc(Cl)c2)cc1)c1ccnc(N)n1.Cl [GW830707],2,0,0,10,8,14,0,14,7,0
Cc1ccc(NC(=O)c2cccc(N3CCCCC3)c2)cc1-c1ccc(C(=O)NCC2CC2)cc1 [GSK1917008],9,0,0,0,21,1,26,11,18,22
CN1CCN(Cc2ccc(NC(=O)Nc3ccc(N(C)c4ccnc(Nc5ccc(CS(C)(=O)=O)cc5)n4)cc3)cc2)CC1.Cl [GW827654],28,0,0,9,15,0,95.4,28,3,33
Fc1cc(Cl)ccc1Nc1ccnc2cc(-c3ccc(CN4CCSCC4)o3)ccc12 [GW560106],21,0,0,5,17,0,25,21,0,0
Cn1cc(-c2cnc(N)c3c(-c4ccc5c(c4)CCN5C(=O)Cc4ccccc4)csc23)cn1 [GSK2593074],0,29,12,0,13,0,11,19,23,4
CSc1ccc(NC2=C(c3ccc(Cl)cc3)C(=O)NC2=O)cc1 [SB-317658],19,4,0,18,1,12,0,0,0,0
NCCC(NC(=O)c1cc(Br)c(-c2ccnc3[nH]ccc23)s1)c1ccccc1.O=C(O)C(F)(F)F.O=C(O)C(F)(F)F (stereo not drawn) [GSK1307810],43,34,0,29,26,0,5,9,27,0
COc1ccc(C2=C(Nc3cccc(O)c3)C(=O)NC2=O)cc1 [SB-390766],23,0,0,11,0,0,0,0,39,0
Cc1cccc(Nc2nc(NCCN)ncc2C(N)=O)c1 [GSK1292139],59,0,0,14,27,0,18,28,13,0
Cc1ccccc1CC(=O)N1CCc2cc(-c3cn(C)c4ncnc(N)c34)ccc21 [GSK2603346],16,0,0,0,5,5,0,0,0,0
CN(C)CCOc1ccc(-c2cc(-c3ccc(Cl)c(O)c3)c(-c3ccncc3)[nH]2)cc1.Cl.Cl [SB-684387],24,0,0,13,19,0,25,21,17,0
Fc1cc(Cl)ccc1Nc1ccnc2cc(-c3ccc(CN4CCOCC4)o3)ccc12 [GW560109],0,0,0,0,0,13,0,0,16,0
Nc1ncc(-c2ccc3nccc(-c4ccncc4)c3c2)cc1S(=O)(=O)N1CCCCC1 [GSK1693850],18,4,0,0,14,0,24,33,24,0
O=C1NC(=O)C(c2ccccc2Cl)=C1Nc1cccc(Cl)c1 [SB-342409],0,10,0,43,19,47,21,0,39,0
